Where “and” joins values, the source holds several entries; their conditions need not be identical. Identical values can stand only once. Out of some 5,500 compounds screened, about 2,000 (36%) were called active. About 18% were inconclusive and are not listed. Rule as the data show it: active = normalized growth mostly below about 0.91 (no sharp cut-off); inconclusive = no clear call, values can overlap the other calls; inactive = mostly above about 0.92. Some of the results follow.
Assay: chemical genetic growth profiling, strain panel (AID 1159580);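 also: tested at 20 µM; growth read once vehicle control cultures reached saturation at 30 °C; 1 = growth at the plate median or of vehicle wells; lower values mean less growth of the strain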
Conditions: S. cerevisiae deletion strains, growth OD

Measured: normalized growth

CC(=O)O[C@H]1C[C@H](O[C@H]2[C@@H](O)C[C@H](O[C@H]3[C@@H](O)C[C@H](O[C@H]4CC[C@@]5(C)C(CCC6C5C[C@@H](O)[C@]5(C)[C@@H](C7=CC(=O)OC7)CC[C@]65O)C4)O[C@@H]3C)O[C@@H]2C)O[C@H](C)[C@H]1O[C@@H]1O[C@H](CO)[C@@H](O)[C@H](O)[C@H]1O (stereo not given in full)
inactive: locus YAL021C, strain ccr4, active compounds read low 1 | locus YAL026C, strain drs2, active compounds read low 0.996 | locus YAL030W, strain snc1, active compounds read low 1 | locus YBL061C, strain skt5, active compounds read low 0.991 | locus YBR009C, strain hhf1, active compounds read low 0.995 | locus YBR021W, strain FUR4, active compounds read low 1.02 | locus YBR023C, strain chs3, active compounds read low 0.999 | locus YBR171W, strain sec66, active compounds read low 0.995 | locus YBR229C, strain ROT2, active compounds read low 1.01 | locus YBR231C, strain swc5, active compounds read low 0.987 | locus YBR279W, strain paf1, active compounds read low 0.996 | locus YCL011C, strain gbp2, active compounds read low 1 | locus YCL016C, strain dcc1, active compounds read low 0.996 | locus YCL029C, strain bik1, active compounds read low 0.985 | locus YCL061C, strain MRC1, active compounds read low 0.999 | locus YCL069W, strain vba3, active compounds read low 0.993 | locus YCR088W, strain abp1, active compounds read low 0.989 | locus YDL005C, strain med2, active compounds read low 0.996 | locus YDL035C, strain GPR1, active compounds read low 1.03 | locus YDL040C, strain nat1, active compounds read low 0.994 | locus YDL074C, strain BRE1, active compounds read low 1.02 | locus YDL101C, strain DUN1, active compounds read low 1.02 | locus YDL134C, strain PPH21, active compounds read low 1.02 | locus YDL185W, strain tfp1, active compounds read low 1 | locus YDL192W, strain arf1, active compounds read low 1.01 | locus YDR001C, strain nth1, active compounds read low 0.994 | locus YDR069C, strain doa4, active compounds read low 0.988 | locus YDR101C, strain arx1, active compounds read low 0.983 | locus YDR137W, strain rgp1, active compounds read low 0.997 | locus YDR150W, strain NUM1, active compounds read low 1.01 | locus YDR159W, strain sac3, active compounds read low 0.981 | locus YDR162C, strain NBP2, active compounds read low 1.02 | locus YDR195W, strain ref2 0.961 | locus YDR297W, strain sur2, active compounds read low 0.994 | locus YDR318W, strain mcm21, active compounds read low 0.989 | locus YDR334W, strain swr1, active compounds read low 0.999 | locus YDR335W, strain msn5, active compounds read low 1 | locus YDR388W, active compounds read low 0.989 | locus YDR392W, strain spt3, active compounds read low 0.979 | locus YDR502C, strain sam2, active compounds read low 1.01 | locus YEL003W, strain gim4, active compounds read low 0.995 | locus YEL037C, strain rad23, active compounds read low 0.999 | locus YEL061C, strain CIN8 (second series), active compounds read low 0.99 | locus YEL061C, strain CIN8, active compounds read low 1.01 | locus YER015W, strain faa2, active compounds read low 0.994 | locus YER016W, strain bim1, active compounds read low 0.993 | locus YER110C, active compounds read low 0.984 | locus YER111C, strain swi4, active compounds read low 0.997 | locus YER155C, strain BEM2 (second series), active compounds read low 1.01 | locus YER155C, strain BEM2, active compounds read low 1 | locus YER167W, strain BCK2, active compounds read low 1.01 | locus YFR010W, strain ubp6, active compounds read low 0.994 | locus YGL078C, strain dbp3, active compounds read low 1.01 | locus YGL086W, strain mad1, active compounds read low 0.998 | locus YGL167C, strain pmr1, active compounds read low 1 | locus YGL173C, strain kem1, active compounds read low 1 | locus YGL227W, strain vid30, active compounds read low 0.987 | locus YGL240W, strain doc1, active compounds read low 0.995 | locus YGL248W, strain PDE1, active compounds read low 1.01 | locus YGL253W, strain hxk2, active compounds read low 0.997 | locus YGR078C, strain PAC10, active compounds read low 1 | locus YGR135W, strain pre9, active compounds read low 1.01 | locus YGR229C, strain SMI1, active compounds read low 1.02 | locus YGR252W, strain gcn5, active compounds read low 1.17 | locus YHR013C, strain ard1, active compounds read low 0.969 | locus YHR027C, strain rpn1, active compounds read low 0.999 | locus YHR030C, strain SLT2, active compounds read low 1 and 0.975 | locus YHR079C, strain IRE1, active compounds read low 0.966 | locus YHR094C, strain hxt1, active compounds read low 0.973 | locus YHR129C, strain ARP1, active compounds read low 1.01 | locus YHR142W, strain chs7, active compounds read low 0.996 | locus YHR200W, strain rpn10, active compounds read low 1 | locus YIL066C, strain RNR3, active compounds read low 1.01 | locus YIL073C, strain SPO22, active compounds read low 1.08 | locus YIL125W, strain kgd1, active compounds read low 1 | locus YIR030C, strain dcg1, active compounds read low 0.988 | locus YJL092W, strain hpr5, active compounds read low 1 | locus YJL095W, strain BCK1 (second series), active compounds read low 0.998 | locus YJL095W, strain BCK1, active compounds read low 1 and 0.977 | locus YJL115W, strain asf1, active compounds read low 0.996 | locus YJL129C, strain trk1, active compounds read low 0.998 | locus YJL134W, strain LCB3, active compounds read low 1.01 | locus YJL154C, strain vps35, active compounds read low 0.993 | locus YJL164C, strain tpk1, active compounds read low 1.01 | locus YJL166W, strain qcr8, active compounds read low 1 | locus YJL168C, strain set2, active compounds read low 0.982 | locus YJL187C, strain SWE1 (second series), active compounds read low 1.01 | locus YJL187C, strain SWE1, active compounds read low 0.995 | locus YJR043C, strain POL32, active compounds read low 0.999 | locus YJR066W, strain TOR1, active compounds read low 0.933

— PubChem BioAssay AID1159580 (chemical genetic matrix, 2015)
